Among the data in publication PMC7862700, “An all-to-all approach to the identification of sequence-specific readers for epigenetic DNA modifications on cytosine” are binding signal values, retold here.

The target of the first assay is T1, ERF (Homo sapiens, UniProt P50548 1-548).
T1 sequence: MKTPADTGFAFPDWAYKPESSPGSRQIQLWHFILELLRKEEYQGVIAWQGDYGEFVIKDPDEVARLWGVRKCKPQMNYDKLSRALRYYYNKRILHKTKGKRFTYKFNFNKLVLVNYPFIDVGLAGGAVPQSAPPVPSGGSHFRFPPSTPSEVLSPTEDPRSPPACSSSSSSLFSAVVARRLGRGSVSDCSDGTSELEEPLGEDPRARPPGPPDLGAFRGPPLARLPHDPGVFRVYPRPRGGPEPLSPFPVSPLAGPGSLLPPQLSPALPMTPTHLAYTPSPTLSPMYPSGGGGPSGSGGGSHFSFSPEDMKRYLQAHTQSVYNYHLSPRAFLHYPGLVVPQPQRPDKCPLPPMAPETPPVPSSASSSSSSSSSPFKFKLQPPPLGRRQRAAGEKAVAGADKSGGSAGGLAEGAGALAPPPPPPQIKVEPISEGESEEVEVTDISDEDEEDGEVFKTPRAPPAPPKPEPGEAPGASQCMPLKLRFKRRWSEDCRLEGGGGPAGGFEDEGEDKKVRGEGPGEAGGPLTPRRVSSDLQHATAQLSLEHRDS
The experiment in a line: DAPPL (digital affinity profiling via proximity ligation, sequencing); 10 mM Tris-HCl pH 7.5, 50 mM NaCl, 1 mM DTT, 4% glycerol, room temperature, 30 min; GST-TFs on glutathione beads, 16-mer random dsDNA library, 0.1% formaldehyde crosslink after washing; high values mean tight binding. To be noted: protein: recombinant; tags: N-terminal GST; dsDNA, one strand shown. Summed up: (§1)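 Yeast served to express human transcription factors as GST fusions, which were then captured on glutathione beads and labelled with DNA barcodes. Pooled with a tag-only sample, they were incubated with 200 nmole of a 16-mer random double-stranded DNA library for 30 min at room temperature in Tris/NaCl/DTT/glycerol buffer, washed, crosslinked with 0.1% formaldehyde, ligated by proximity, amplified by PCR and sequenced. Dividing each hexamer's read frequency for a factor by its frequency for the tag-only sample gives the binding signal.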
Take TACGAA: the binding signal was 1.28 fold enrichment (6-mer frequency, TF over GST control).
As to CTGGAA, the binding signal is 1.26 fold enrichment (6-mer frequency, TF over GST control).
On to ATGCAT, for which the binding signal was 1.21 fold enrichment (6-mer frequency, TF over GST control).
The same measure, in the same setting: the result for CTTCCT reads 2.9 fold enrichment (6-mer frequency, TF over GST control); that for TCGTTT, 1.07 fold enrichment (6-mer frequency, TF over GST control); that for TCTCTC, 1.31 fold enrichment (6-mer frequency, TF over GST control).
Still for that read-out and setting: the result for GGTCTC reads 2.29 fold enrichment (6-mer frequency, TF over GST control).
The same measure, in the same setting: the result for CTACGG reads 1.37 fold enrichment (6-mer frequency, TF over GST control); that for ATTGCA, 1.23 fold enrichment (6-mer frequency, TF over GST control); that for TTGTGG, 1.33 fold enrichment (6-mer frequency, TF over GST control).
As for AATACG, the binding signal was 1.23 fold enrichment (6-mer frequency, TF over GST control).
As to TACCAT, the binding signal was 1.22 fold enrichment (6-mer frequency, TF over GST control).
As for TTAAAC, the binding signal was 1.39 fold enrichment (6-mer frequency, TF over GST control).
CCTTAC: the binding signal is 1.32 fold enrichment (6-mer frequency, TF over GST control).
Take CTCTGA: the binding signal is 1.22 fold enrichment (6-mer frequency, TF over GST control).
On to CTTGTA, for which the binding signal was 1.45 fold enrichment (6-mer frequency, TF over GST control).
In the case of TATAAT, the binding signal is 1.25 fold enrichment (6-mer frequency, TF over GST control).
Same read-out and setting: the result for AAACAA reads 1.25 fold enrichment (6-mer frequency, TF over GST control); that for CTTCAC, 1.44 fold enrichment (6-mer frequency, TF over GST control); that for ATAAAT, 1.19 fold enrichment (6-mer frequency, TF over GST control).
On to AATCTT, for which the binding signal is 1.26 fold enrichment (6-mer frequency, TF over GST control).
Still for that read-out and setting: to TTTGAT belongs 1.21 fold enrichment (6-mer frequency, TF over GST control); to TCTATT, 1.26 fold enrichment (6-mer frequency, TF over GST control).
On to TACGAT, for which the binding signal is 1.07 fold enrichment (6-mer frequency, TF over GST control).
Regarding CCCGTA, the binding signal was 1.09 fold enrichment (6-mer frequency, TF over GST control).
Consider TTCTCG, for which the binding signal is 1.27 fold enrichment (6-mer frequency, TF over GST control).
In the case of GTAAAC, the binding signal is 1.27 fold enrichment (6-mer frequency, TF over GST control).
GTTCTG: the binding signal is 1.12 fold enrichment (6-mer frequency, TF over GST control).
As for TTTAAG, the binding signal is 1.3 fold enrichment (6-mer frequency, TF over GST control).
With CAAAAT, the binding signal was 1.33 fold enrichment (6-mer frequency, TF over GST control).
For the sequence TACTCA, the binding signal was 1.14 fold enrichment (6-mer frequency, TF over GST control).
On the same count and under the same terms, to AAATAT belongs 1.25 fold enrichment (6-mer frequency, TF over GST control); to AATTAC, 1.35 fold enrichment (6-mer frequency, TF over GST control).
As to ATGAAC, the binding signal is 1.26 fold enrichment (6-mer frequency, TF over GST control).
With TCTTTG, the binding signal is 1.2 fold enrichment (6-mer frequency, TF over GST control).
Still for that read-out and setting: to ATCCAT belongs 1.26 fold enrichment (6-mer frequency, TF over GST control); to ATCCCC, 1.43 fold enrichment (6-mer frequency, TF over GST control); to CTTGGG, 1.47 fold enrichment (6-mer frequency, TF over GST control).
Turning to AACATA, the binding signal was 1.32 fold enrichment (6-mer frequency, TF over GST control).
Consider TCCTTT, for which the binding signal is 1.62 fold enrichment (6-mer frequency, TF over GST control).

For another assay, the target named is T2, ETV3L (Homo sapiens, UniProt Q6ZN32 1-361).
T2 sequence: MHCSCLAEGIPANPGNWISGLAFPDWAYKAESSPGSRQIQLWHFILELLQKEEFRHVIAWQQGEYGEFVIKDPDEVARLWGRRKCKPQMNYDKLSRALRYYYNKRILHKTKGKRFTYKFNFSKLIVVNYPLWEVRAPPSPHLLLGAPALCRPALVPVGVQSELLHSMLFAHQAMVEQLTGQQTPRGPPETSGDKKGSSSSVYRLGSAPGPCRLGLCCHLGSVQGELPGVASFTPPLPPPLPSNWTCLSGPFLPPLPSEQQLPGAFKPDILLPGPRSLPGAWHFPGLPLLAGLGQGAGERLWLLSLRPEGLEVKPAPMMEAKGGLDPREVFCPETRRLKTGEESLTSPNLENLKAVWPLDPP
Described as above. Conditions: protein: recombinant; tags: N-terminal GST; dsDNA, one strand shown. The essentials:
as §1
For the sequence TACGAA, the binding signal was 1.27 fold enrichment (6-mer frequency, TF over GST control).
For the sequence CTGGAA, the binding signal was 1.36 fold enrichment (6-mer frequency, TF over GST control).
The same measure, in the same setting: the result for ATGCAT reads 1.26 fold enrichment (6-mer frequency, TF over GST control); that for CTTCCT, 3.08 fold enrichment (6-mer frequency, TF over GST control).
TCGTTT: the binding signal was 1.15 fold enrichment (6-mer frequency, TF over GST control).
TCTCTC: the binding signal was 1.38 fold enrichment (6-mer frequency, TF over GST control).
As to GGTCTC, the binding signal was 2.36 fold enrichment (6-mer frequency, TF over GST control).
Turning to CTACGG, the binding signal was 1.42 fold enrichment (6-mer frequency, TF over GST control).
Take ATTGCA: the binding signal was 1.19 fold enrichment (6-mer frequency, TF over GST control).
As to TTGTGG, the binding signal was 1.6 fold enrichment (6-mer frequency, TF over GST control).
The same measure, in the same setting: the result for AATACG reads 1.23 fold enrichment (6-mer frequency, TF over GST control).
Same read-out and setting: to TACCAT belongs 1.25 fold enrichment (6-mer frequency, TF over GST control).
Consider TTAAAC, for which the binding signal is 1.36 fold enrichment (6-mer frequency, TF over GST control).
On to CCTTAC, for which the binding signal is 1.26 fold enrichment (6-mer frequency, TF over GST control).
The same measure, in the same setting: the result for CTCTGA reads 1.07 fold enrichment (6-mer frequency, TF over GST control); that for CTTGTA, 1.26 fold enrichment (6-mer frequency, TF over GST control); that for TATAAT, 1.23 fold enrichment (6-mer frequency, TF over GST control).
Regarding AAACAA, the binding signal was 1.32 fold enrichment (6-mer frequency, TF over GST control).
CTTCAC: the binding signal is 1.44 fold enrichment (6-mer frequency, TF over GST control).
For ATAAAT, the binding signal was 1.18 fold enrichment (6-mer frequency, TF over GST control).
Same read-out and setting: to AATCTT belongs 1.38 fold enrichment (6-mer frequency, TF over GST control).
For the sequence TTTGAT, the binding signal was 1.28 fold enrichment (6-mer frequency, TF over GST control).
The same measure, in the same setting: to TCTATT belongs 1.28 fold enrichment (6-mer frequency, TF over GST control).
Same read-out and setting: the result for TACGAT reads 1.13 fold enrichment (6-mer frequency, TF over GST control).
CCCGTA: the binding signal is 1.19 fold enrichment (6-mer frequency, TF over GST control).
For the sequence TTCTCG, the binding signal was 1.46 fold enrichment (6-mer frequency, TF over GST control).
On to GTAAAC, for which the binding signal is 1.18 fold enrichment (6-mer frequency, TF over GST control).
Take GTTCTG: the binding signal was 1.23 fold enrichment (6-mer frequency, TF over GST control).
On to TTTAAG, for which the binding signal is 1.26 fold enrichment (6-mer frequency, TF over GST control).
The same measure, in the same setting: the result for CAAAAT reads 1.19 fold enrichment (6-mer frequency, TF over GST control); that for TACTCA, 1.23 fold enrichment (6-mer frequency, TF over GST control); that for AAATAT, 1.32 fold enrichment (6-mer frequency, TF over GST control).
For the sequence AATTAC, the binding signal was 1.25 fold enrichment (6-mer frequency, TF over GST control).
Consider ATGAAC, for which the binding signal was 1.28 fold enrichment (6-mer frequency, TF over GST control).
With TCTTTG, the binding signal is 1.24 fold enrichment (6-mer frequency, TF over GST control).
For ATCCAT, the binding signal was 1.11 fold enrichment (6-mer frequency, TF over GST control).
Consider ATCCCC, for which the binding signal was 1.41 fold enrichment (6-mer frequency, TF over GST control).
Turning to CTTGGG, the binding signal is 1.26 fold enrichment (6-mer frequency, TF over GST control).
Consider AACATA, for which the binding signal was 1.24 fold enrichment (6-mer frequency, TF over GST control).
For the sequence TCCTTT, the binding signal is 1.85 fold enrichment (6-mer frequency, TF over GST control).

The target in a further assay is T3, ETS2 (Homo sapiens, UniProt P15036 1-469).
T3 sequence: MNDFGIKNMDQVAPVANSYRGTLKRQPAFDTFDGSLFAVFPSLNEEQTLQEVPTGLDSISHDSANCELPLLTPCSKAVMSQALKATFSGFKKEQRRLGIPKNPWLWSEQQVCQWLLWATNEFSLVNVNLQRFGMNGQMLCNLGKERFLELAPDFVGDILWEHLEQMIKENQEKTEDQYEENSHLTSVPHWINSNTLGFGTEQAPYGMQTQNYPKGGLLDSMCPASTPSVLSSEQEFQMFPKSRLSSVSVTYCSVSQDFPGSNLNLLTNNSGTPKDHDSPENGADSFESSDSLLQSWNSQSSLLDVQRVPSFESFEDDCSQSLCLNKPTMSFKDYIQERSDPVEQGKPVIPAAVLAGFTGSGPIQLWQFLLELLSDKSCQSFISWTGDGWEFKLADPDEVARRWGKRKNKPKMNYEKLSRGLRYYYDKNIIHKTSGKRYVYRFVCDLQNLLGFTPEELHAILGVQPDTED
The description is as above. Conditions: protein: recombinant; tags: N-terminal GST; dsDNA, one strand shown. The essentials: as §1
As for TACGAA, the binding signal is 1.18 fold enrichment (6-mer frequency, TF over GST control).
Still for that read-out and setting: the result for CTGGAA reads 1.3 fold enrichment (6-mer frequency, TF over GST control); that for ATGCAT, 1.21 fold enrichment (6-mer frequency, TF over GST control).
Same read-out and setting: to CTTCCT belongs 3.37 fold enrichment (6-mer frequency, TF over GST control).
With TCGTTT, the binding signal was 1.28 fold enrichment (6-mer frequency, TF over GST control).
Consider TCTCTC, for which the binding signal was 1.2 fold enrichment (6-mer frequency, TF over GST control).
GGTCTC: the binding signal was 2.55 fold enrichment (6-mer frequency, TF over GST control).
Take CTACGG: the binding signal is 1.16 fold enrichment (6-mer frequency, TF over GST control).
Same read-out and setting: the result for ATTGCA reads 1.15 fold enrichment (6-mer frequency, TF over GST control).
Regarding TTGTGG, the binding signal is 1.36 fold enrichment (6-mer frequency, TF over GST control).
As for AATACG, the binding signal was 1.28 fold enrichment (6-mer frequency, TF over GST control).
TACCAT: the binding signal was 1.22 fold enrichment (6-mer frequency, TF over GST control).
TTAAAC: the binding signal was 1.2 fold enrichment (6-mer frequency, TF over GST control).
On to CCTTAC, for which the binding signal is 1.3 fold enrichment (6-mer frequency, TF over GST control).
On the same count and under the same terms, to CTCTGA belongs 1.25 fold enrichment (6-mer frequency, TF over GST control); to CTTGTA, 1.44 fold enrichment (6-mer frequency, TF over GST control); to TATAAT, 1.19 fold enrichment (6-mer frequency, TF over GST control).
The same measure, in the same setting: to AAACAA belongs 1.32 fold enrichment (6-mer frequency, TF over GST control); to CTTCAC, 1.36 fold enrichment (6-mer frequency, TF over GST control).
As to ATAAAT, the binding signal was 1.19 fold enrichment (6-mer frequency, TF over GST control).
